Test results as given in PubChem BioAssay (NCATS).
Inconclusive results are not listed. Unmarked numbers belong to inactive results. Active and inactive are the calls of the source. Calls come from the whole dose curve; as a rule, active = well fitted cell-killing curve with a large enough effect; inconclusive = small, poorly fitted or top-dose-only effect; inactive = flat fitted curve, though single readings scatter.

Assay: qHTS of pediatric cancer cell lines to identify multiple opportunities for drug repurposing: Primary screen for RD cells (AID 1347104); note: nearly all actives have a fitted effect of over 55% in size;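 for activity change, negative = cytotoxic: plate controls were DMSO for no effect and bortezomib for full effect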
Conditions: RD rhabdomyosarcoma viability, CellTiter-Glo luminescence, 48 h; series mostly up to 46 µM; activity change, negative = cytotoxic: at the top concentration
In short: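 CRCs from 8- or 11-point titrations (lowest final 0.59 nM NPC, 0.78 nM MIPE). Cell viability: CellTiter-Glo after 48 h incubation, 15 min room-temperature development, luminescence imaging.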
Potency is the fitted concentration of half-maximal effect.

Compound | activity change, negative = cytotoxic | Potency
Nc1cc(=O)[nH]c(N)n1 | 7.46% | –
Nc1ccc(S(=O)(=O)Nc2nccs2)cc1 | 13.2% | –
C[C@H](N)[C@H](O)c1cccc(O)c1 | 9.78% | –
C[C@@H](O)[C@H](N)C(=O)O | 17% [at 16.1 µM] | –
CN1CCOC(c2ccccc2)c2ccccc2C1 (centres undefined) | -3.57% | –
CC(=O)NC(Cc1ccccc1)C(=O)O (centres undefined) | -7.34% | –
Cc1cc(CC(=O)O)n(C)c1C(=O)c1ccc(Cl)cc1 | 14.5% | –
NC1CCN(c2cccc(Cl)n2)CC1 | -2.77% | –
O=Cc1ccccc1C=O | 2.92% | –
CC(O)COc1ccccc1 (centres undefined) | 18.5% | –
COc1ccccc1O | 17.5% [at 92.7 µM] | –
CC1(C)Oc2ccc(C#N)cc2[C@@H](N2CCCC2=O)[C@@H]1O | 10.4% | –
CCN(CC)C(=O)Nc1ccc(OCC(O)CNC(C)(C)C)c(C(C)=O)c1 (centres undefined) | 1.65% | –
CC(C)(C(=O)O)c1ccc(C(O)CCCN2CCC(C(O)(c3ccccc3)c3ccccc3)CC2)cc1 (centres undefined) | 0.59% | –
CCCCCCCCCCCCOS(=O)(=O)O | 7.03% | –
NCCNCCNCCNCCN | -3.51% [at 9.22 µM] | –
Cc1cc2c(cc1S(N)(=O)=O)S(=O)(=O)CCC2 | 7.34% | –
CNCC(O)c1ccc(O)c(O)c1 (centres undefined) | -27.9% | –
NC(=O)c1ncn([C@@H]2O[C@H](CO)[C@@H](O)[C@H]2O)c1N | 5.68% | –
COc1cc(C)c(Cc2cnc(N)nc2N)cc1OC | 9.79% | –

Compound | activity change, negative = cytotoxic | Potency
C[C@H](NC(CCc1ccccc1)C(=O)O)C(=O)N1CCC[C@H]1C(=O)O (some centres undefined) | 8.95% | –
CCN(CC)CCNC(C(=O)OCCC(C)C)c1ccccc1 (centres undefined) | 0.779% | –
NC(=O)NNc1ccccc1 | -3.68% | –
CC[C@H]1CN2CCc3cc(OC)c(OC)cc3[C@@H]2C[C@@H]1C[C@H]1NCCc2cc(OC)c(OC)cc21 | – | 0.335 µM (active)
Cc1cc2nc3c(=O)[nH]c(=O)nc-3n(C[C@H](O)[C@H](O)[C@H](O)CO)c2cc1C | 9.64% [at 16.1 µM] | –
O=C(O)c1ccccc1-c1ccc(C(F)(F)F)cc1 | 18.6% | –
CC1=C(CC(=O)O)c2cc(F)ccc2/C1=C\c1ccc(S(C)(=O)=O)cc1 | -5.31% | –
Cc1ccc(C(C)C)cc2c(C)ccc1-2 | 10.2% | –
O=C1Nc2ccc(Cl)cc2[C@@](C#CC2CC2)(C(F)(F)F)O1 | -28.7% | –
O=S(=O)(O)NC1CCCCC1 | 15.6% | –
CN(N=O)C(=O)N[C@@H]1[C@@H](O)[C@H](O)[C@@H](CO)O[C@@H]1O | 4.67% | –
C[C@H]1O[C@H](O[C@H]2[C@H](O)[C@@H](O)[C@@H](O[C@H]3[C@H](O)[C@@H](O)[C@H](O)O[C@@H]3CO)O[C@@H]2CO)[C@H](O)[C@@H](O)[C@@H]1N[C@H]1C=C(CO)[C@@H](O)[C@H](O)[C@H]1O | 2.75% | –
COc1ccc2cc1Oc1ccc(cc1)C[C@H]1c3c(cc4c(c3Oc3cc5c(cc3OC)CCN(C)[C@@H]5C2)OCO4)CCN1C | – | 23.7 µM (active)
COc1ccc2cc1Oc1cc3c(cc1OC)CC[N+](C)(C)[C@H]3Cc1ccc(cc1)Oc1c(OC)c(OC)cc3c1[C@@H](C2)[N+](C)(C)CC3 | 14.6% | –
O=C1O[C@H](CO)[C@@H](O)[C@H](O)[C@H]1O | 3.03% | –
Oc1ccc(C(O)CNCCCCCCNCC(O)c2ccc(O)c(O)c2)cc1O (centres undefined) | -2.83% | –
CC1=C(/C=C/C(C)=C/C=C/C(C)=C/C(=O)O)C(C)(C)CCC1 | -10.6% | –
CC1(C)CO[C@@H](CC(=O)O)CN1 | 11.1% | –
O=C(O)COc1nn(Cc2ccccc2)c2ccccc12 | -0.672% | –
